“And” between values parts separate entries of the source, which are not always exact repeats. Equal values may be shown once. Screen size: about 5,500 compounds; about 2,000 (36%) were called active. About 18% were inconclusive and are not listed. Cut-off read from the data, not from the text of the source: active = normalized growth mostly below about 0.91 (no sharp cut-off); inconclusive = no clear call, values can overlap the other calls; inactive = mostly above about 0.92. This is one part of the list.
Assay: chemical genetic growth profiling, strain panel (AID 1159580);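 note: tested at 20 µM; growth read once vehicle control cultures reached saturation at 30 °C; 1 = growth at the plate median or of vehicle wells; lower values mean less growth of the strain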
Settings: S. cerevisiae deletion strains, growth OD

Measured: normalized growth

C[C@@H]1C[C@@H]([C@H](O)CC2CC(=O)NC(=O)C2)C(=O)[C@@H](C)C1
active: locus YAL013W, strain DEP1, stronger effect = lower value 0.0595 | locus YAL021C, strain ccr4, stronger effect = lower value 0.0677 | locus YAL026C, strain drs2, stronger effect = lower value 0.0607 | locus YAL030W, strain snc1, stronger effect = lower value 0.0538 | locus YBL061C, strain skt5, stronger effect = lower value 0.0591 | locus YBR009C, strain hhf1, stronger effect = lower value 0.0595 | locus YBR021W, strain FUR4, stronger effect = lower value 0.0961 | locus YBR023C, strain chs3, stronger effect = lower value 0.0612 | locus YBR171W, strain sec66, stronger effect = lower value 0.075 | locus YBR229C, strain ROT2, stronger effect = lower value 0.031 | locus YBR231C, strain swc5, stronger effect = lower value 0.0623 | locus YBR279W, strain paf1, stronger effect = lower value 0.0578 | locus YCL011C, strain gbp2, stronger effect = lower value 0.0569 | locus YCL016C, strain dcc1, stronger effect = lower value 0.0627 | locus YCL029C, strain bik1, stronger effect = lower value 0.0585 | locus YCL069W, strain vba3, stronger effect = lower value 0.058 | locus YCR088W, strain abp1, stronger effect = lower value 0.0589 | locus YDL005C, strain med2, stronger effect = lower value 0.0714 | locus YDL035C, strain GPR1, stronger effect = lower value 0.0555 | locus YDL040C, strain nat1, stronger effect = lower value 0.0555 | locus YDL074C, strain BRE1, stronger effect = lower value 0.0968 | locus YDL101C, strain DUN1, stronger effect = lower value 0.0509 | locus YDL134C, strain PPH21, stronger effect = lower value 0.0498 | locus YDL185W, strain tfp1, stronger effect = lower value 0.0581 | locus YDL192W, strain arf1, stronger effect = lower value 0.0598 | locus YDR001C, strain nth1, stronger effect = lower value 0.0564 | locus YDR069C, strain doa4, stronger effect = lower value 0.0601 | locus YDR101C, strain arx1, stronger effect = lower value 0.0579 | locus YDR137W, strain rgp1, stronger effect = lower value 0.0878 | locus YDR150W, strain NUM1, stronger effect = lower value 0.0592 | locus YDR159W, strain sac3, stronger effect = lower value 0.0889 | locus YDR162C, strain NBP2, stronger effect = lower value 0.0524 | locus YDR195W, strain ref2 0.129 | locus YDR297W, strain sur2, stronger effect = lower value 0.0532 | locus YDR318W, strain mcm21, stronger effect = lower value 0.0664 | locus YDR334W, strain swr1, stronger effect = lower value 0.0608 | locus YDR335W, strain msn5, stronger effect = lower value 0.059 | locus YDR388W, stronger effect = lower value 0.0549 | locus YDR392W, strain spt3, stronger effect = lower value 0.0763 | locus YDR502C, strain sam2, stronger effect = lower value 0.061 | locus YEL003W, strain gim4, stronger effect = lower value 0.0527 | locus YEL037C, strain rad23, stronger effect = lower value 0.0554 | locus YEL061C, strain CIN8 (second series), stronger effect = lower value 0.0592 | locus YEL061C, strain CIN8, stronger effect = lower value 0.0496 | locus YER015W, strain faa2, stronger effect = lower value 0.0595 | locus YER016W, strain bim1, stronger effect = lower value 0.0609 | locus YER110C, stronger effect = lower value 0.0708 | locus YER111C, strain swi4, stronger effect = lower value 0.0709 | locus YER155C, strain BEM2 (second series), stronger effect = lower value 0.0899 | locus YER155C, strain BEM2, stronger effect = lower value 0.0629 | locus YER167W, strain BCK2, stronger effect = lower value 0.0564 | locus YFR010W, strain ubp6, stronger effect = lower value 0.0674 | locus YGL078C, strain dbp3, stronger effect = lower value 0.0553 | locus YGL086W, strain mad1, stronger effect = lower value 0.0574 | locus YGL167C, strain pmr1, stronger effect = lower value 0.0714 | locus YGL173C, strain kem1, stronger effect = lower value 0.0657 | locus YGL227W, strain vid30, stronger effect = lower value 0.06 | locus YGL240W, strain doc1, stronger effect = lower value 0.0796 | locus YGL248W, strain PDE1, stronger effect = lower value 0.0442 | locus YGL253W, strain hxk2, stronger effect = lower value 0.0535 | locus YGR078C, strain PAC10, stronger effect = lower value 0.0533 | locus YGR135W, strain pre9, stronger effect = lower value 0.0644 | locus YGR229C, strain SMI1, stronger effect = lower value 0.0652 | locus YGR252W, strain gcn5, stronger effect = lower value 0.175 | locus YHR013C, strain ard1, stronger effect = lower value 0.0947 | locus YHR027C, strain rpn1, stronger effect = lower value 0.0594 | locus YHR030C, strain SLT2, stronger effect = lower value 0.0489 and 0.101 | locus YHR079C, strain IRE1 (second series), stronger effect = lower value 0.0562 | locus YHR079C, strain IRE1, stronger effect = lower value 0.107 | locus YHR094C, strain hxt1, stronger effect = lower value 0.0562 | locus YHR129C, strain ARP1, stronger effect = lower value 0.0564 | locus YHR142W, strain chs7, stronger effect = lower value 0.0716 | locus YHR200W, strain rpn10, stronger effect = lower value 0.0589 | locus YIL066C, strain RNR3, stronger effect = lower value 0.0491 | locus YIL073C, strain SPO22, stronger effect = lower value 0.114 | locus YIL125W, strain kgd1, stronger effect = lower value 0.0558 | locus YIR030C, strain dcg1, stronger effect = lower value 0.0576 | locus YJL092W, strain hpr5, stronger effect = lower value 0.0581 | locus YJL095W, strain BCK1 (second series), stronger effect = lower value 0.0549 | locus YJL095W, strain BCK1, stronger effect = lower value 0.0583 and 0.105 | locus YJL115W, strain asf1, stronger effect = lower value 0.0707 | locus YJL129C, strain trk1, stronger effect = lower value 0.0813 | locus YJL134W, strain LCB3, stronger effect = lower value 0.0474 | locus YJL154C, strain vps35, stronger effect = lower value 0.0577 | locus YJL164C, strain tpk1, stronger effect = lower value 0.0602 | locus YJL166W, strain qcr8, stronger effect = lower value 0.0579 | locus YJL168C, strain set2, stronger effect = lower value 0.0578 | locus YJL187C, strain SWE1 (second series), stronger effect = lower value 0.0445 | locus YJL187C, strain SWE1, stronger effect = lower value 0.0553 | locus YJR043C, strain POL32, stronger effect = lower value 0.0691 | locus YJR066W, strain TOR1, stronger effect = lower value 0.000656
